# According to PubChem BioAssay (Tox21):
# “And” between values parts separate entries of the source, which are not always exact repeats. Identical values can stand only once. Records with an inconclusive call do not appear. Some structures have more than one record in an assay (separate samples or runs), and their calls can disagree. The source made the active and inactive calls. The call rests on the fitted dose curve; in most records, active means well fitted activation curve with a large enough effect in the repeat runs; inconclusive means weak or mixed curves; inactive means flat fitted curve, though single readings scatter.
# Assay: A CellTox Green Cytotoxicity Assay to monitor cytotoxicity in HepG2 cells - 40 hour (AID 1224879); further: nearly all actives have a fitted effect of over 40% in size
# Conditions: CellTox Green fluorescence; series mostly up to 76.8 µM; cytotoxicity increase: at the top concentration
# Text: National Center for Advancing Translational Sciences [NCATS]
# NIH Chemical Genomics Center [NCGC]
# U.S. Environmental Protection Agency [EPA]
# National Institutes of Environmental Health Sciences [NIEHS]
# National Toxicology Program [NTP]
# Cell-based models are critical for drug discovery. Determining the natural cytotoxic effects resulting from test compounds is an essential research activity. A CellTox Green Cytotoxicity Assay to monitor cytotoxicity in real time of continues cell culture during 40 hours of the compound treatment was used to screen Tox21 10K library compounds in HepG2 cells. CellTox Green Cytotoxicity Assay is a nonlytic, homogeneous, biofluorescent method to measure cytotoxicity in cell culture after experimental manipulation. The assay system uses a proprietary asymmetric cyanine dye that is excluded from viable cells but preferentially stains the dead cell's DNA. […] Viable cells produce no appreciable increases in fluorescence. Therefore, the fluorescence signal produced by the binding interaction with dead cell DNA is proportional to cytotoxicity.
# The mixture of HepG2 cell suspension and reagents were dispensed at 600cells/6 ul/well in 1536-well tissue culture treated black solid bottom plates using a Multidrop dispenser. After the assay plates were incubated at a 37 C/5% CO2 incubator for 5 hours, 23 nL of compounds dissolved in DMSO, positive and negative controls was transferred to the assay plate by a pintool work station. The plates were incubated at 37 C for 40 hours. The fluorescence intensity were measured at 0h, 8h, 16h, 24h, 32h and 40h time points using ViewLux plate reader during compound treatment.
# On the % scale 0 is the no-effect control and ±100 the full control effect; potency means the concentration at half of the fitted maximal effect.
Structure (SMILES),Potency,cytotoxicity increase
COc1ccc(C(=O)/C(Br)=C\C(=O)O)cc1,13.8 µM (active),
Cc1cc(=O)oc2cc(N(C)C)ccc12,,-7.59% (inactive)
CCCC(c1cc(C(C)(C)C)c(O)cc1C)c1cc(C(C)(C)C)c(O)cc1C,31.3 µM (active),
Clc1ccc2nsnc2c1NC1=NCCN1,,-8.2% [at 35.3 µM] (inactive)
Clc1ccccc1C(c1ccccc1)(c1ccccc1)n1ccnc1,21.9 µM (active) and inactive,
O=C(O)c1ccc(Cl)c(Cl)c1,,-20.9% (inactive)
Cc1c(C)c2c(c(C)c1O)CCC(C)(COc1ccc(CC3SC(=O)NC3=O)cc1)O2 (stereo not given),,14.8% [at 35.3 µM] (inactive)
CC(C)(C)c1ccc(C(=O)CCCN2CCC(OC(c3ccccc3)c3ccccc3)CC2)cc1,19 µM (active),
CC(C)(C)c1ccc(C(=O)O)cc1,,3.56% (inactive)
O=C(c1ccc(O)cc1O)c1ccc(O)cc1O,inactive,
Clc1ccc(C(Cn2ccnc2)OCc2ccc(Sc3ccccc3)cc2)c(Cl)c1 (stereo not given),,0.265% [at 35.3 µM] (inactive)
CCOC(=O)c1nc(C(Cl)(Cl)Cl)n(-c2ccc(Cl)cc2Cl)n1,,-1.62% (inactive)
CC(C)c1ccc2c(c1)CC[C@H]1[C@](C)(CN)CCC[C@]21C,11 µM (active),
Oc1cc2ccccc2c2ccccc12,11 µM (active),
CC(C)(C)C(=O)OCOC(=O)[C@@H]1N2C(=O)[C@@H](NC(=O)[C@H](N)c3ccccc3)[C@H]2SC1(C)C,,-0.215% [at 35.3 µM] (inactive)
C[C@@H]1C[C@H]2[C@@H]3CCC4=CC(=O)C=C[C@]4(C)[C@@]3(Cl)[C@@H](O)C[C@]2(C)[C@@]1(OC(=O)c1ccco1)C(=O)CCl,,20.6% [at 35.3 µM] (inactive)
[Cl][Au]([Cl])[Cl],7.76 µM (active),
COc1cc(/C=C/C(=O)O[C@H]2CC[C@]34C[C@]35CC[C@]3(C)[C@@H]([C@H](C)CCC=C(C)C)CC[C@@]3(C)[C@@H]5CC[C@H]4C2(C)C)ccc1O,,5.7% [at 35.3 µM] (inactive)
COc1ccc(CN2CCN(C(c3ccc(F)cc3)c3ccc(F)cc3)CC2)c(OC)c1OC,10.7 µM (active),
CCCCCCCCNC(C)C(O)c1ccc(SC(C)C)cc1 (stereo not given),15.1 µM (active),

Structure (SMILES),Potency,cytotoxicity increase
CCCC(=O)OC[C@@H](OC(=O)CCC)[C@@H](OC(=O)CCC)[C@H](Cn1c2nc(=O)[nH]c(=O)c-2nc2cc(C)c(C)cc21)OC(=O)CCC,21.3 µM (active),
[Cl][Bi]([Cl])([c]1ccccc1)([c]1ccccc1)[c]1ccccc1,4.87 µM (active),
CC[C@@]1(O)C(=O)OCc2c1cc1n(c2=O)Cc2c-1nc1ccccc1c2/C=N/OC(C)(C)C,1.07 µM (active),
O=C(OCC(COC(=O)c1ccccc1)(COC(=O)c1ccccc1)COC(=O)c1ccccc1)c1ccccc1,,-4.59% (inactive)
O=C1C=CC(=O)N1,17.8 µM (active),
O=C1c2ccccc2Cc2ccccc21,,4.28% (inactive)
CC(=O)SC[C@@H](Cc1ccccc1)C(=O)NCC(=O)OCc1ccccc1,,0.872% [at 35.3 µM] (inactive)
CCCN(CCC)C(=O)C(CCC(=O)OCCCN1CCN(CCOC(=O)Cc2c(C)n(C(=O)c3ccc(Cl)cc3)c3ccc(OC)cc23)CC1)NC(=O)c1ccccc1 (stereo not given),23.9 µM (active),
O=C1CCCc2c1cc1ccc3cccc4ccc2c1c34,,8.84% (inactive)
C/C(=C(/OCCOc1ccc(Cl)cc1)c1ccc(Cl)cc1Cl)n1ccnc1,,-0.0323% [at 35.3 µM] (inactive)
Cc1ccc(O)c(C(C)(C)C)c1,43.6 µM (active) and 34.7 µM (active),
OCCCCCCCCCCCCBr,11.1 µM (active),
Nc1ccc2c3c(cccc13)-c1ccccc1-2,44.1 µM (active),
Nc1ccc(N)c2ccccc12,54.9 µM (active),
CC(C)(C)CC(C)(C)c1ccc(OCCOCC[N+](C)(C)Cc2ccccc2)cc1,24.5 µM (active) and 10.7 µM (active),
CCCCCCCC[P+](CCCCCCCC)(CCCCCCCC)CCCCCCCC,10.9 µM (active),
Nc1nc2ccccc2n1Cc1ccc(F)cc1,23.9 µM (active),
CCCN(CCC)c1c([N+](=O)[O-])cc(C(F)(F)F)c(N)c1[N+](=O)[O-],54.8 µM (active),
[O-][n+]1ccccc1SSc1cccc[n+]1[O-],0.329 µM (active),
O=C(NO)C1(NS(=O)(=O)c2ccc(Oc3ccc(F)cc3)cc2)CCOCC1,,0.681% (inactive)
